# Data: PubChem BioAssay AID1851 (National Center for Advancing Translational Sciences (NCATS), 2009)
# In all, about 16,000 compounds went through this assay and about 5,100 (32%) were called active. Roughly 25% stayed inconclusive and do not appear here. This is one part of the list. Where a structure was tested more than once in an assay, its records may differ in their call. Values without a mark were called inactive. Calls come from the whole dose curve; as a rule, active = well fitted curve in the direction sought with a large enough effect; inconclusive = small, poorly fitted or top-dose-only effect, or effect the other way; inactive = no such curve, though single readings can be large or run the other way.
# Molecular target: Cytochrome P450 3A4 (Homo sapiens) (UniProt P08684)
# Sequence (P08684 whole entry, looked up): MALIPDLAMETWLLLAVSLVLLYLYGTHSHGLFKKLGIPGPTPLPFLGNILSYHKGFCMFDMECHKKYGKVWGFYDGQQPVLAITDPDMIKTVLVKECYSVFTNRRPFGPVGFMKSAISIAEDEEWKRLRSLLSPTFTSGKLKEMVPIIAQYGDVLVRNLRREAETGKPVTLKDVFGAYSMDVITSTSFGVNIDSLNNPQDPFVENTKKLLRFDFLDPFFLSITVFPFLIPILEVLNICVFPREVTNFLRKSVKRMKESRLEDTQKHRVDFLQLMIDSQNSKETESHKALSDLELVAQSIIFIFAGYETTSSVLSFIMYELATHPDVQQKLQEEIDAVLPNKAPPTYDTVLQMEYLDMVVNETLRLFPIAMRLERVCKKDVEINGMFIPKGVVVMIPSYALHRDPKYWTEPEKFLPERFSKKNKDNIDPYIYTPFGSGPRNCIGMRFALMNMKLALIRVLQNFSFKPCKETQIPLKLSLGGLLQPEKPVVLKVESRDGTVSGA
# Assay: Cytochrome panel assay with activity outcomes
# Details: recombinant CYP, pro-luciferin dealkylation, luminescence, p450-cyp3a4; series mostly up to 57.1 µM; activity, negative = inhibition: at the top concentration
# % is set by controls: 0 for no effect and ±100 for the full control effect.
Structure (SMILES),"activity, negative = inhibition",AC50
CN(C)C(N)=NCCC[C@H](N)C(=O)O,2.12%,–
CC(=O)Nc1ccc(S(=O)(=O)NC2(C(F)(F)F)NC(=O)N(c3ccc(Cl)cc3)C2=O)cc1 (stereo not given),3.14%,–
Cc1cccc(CNc2ccnc(-c3ccoc3)n2)c1,–,1 µM (active)
CCCCCCCCC(=O)N/N=C/c1ccccn1,-18.3%,–
COc1ccc2nc(C)cc(SCC(=O)NNC(=O)COc3ccccc3)c2c1,–,2.82 µM (active)
O=C(O)c1c[nH]c2cc(OCc3ccccc3)ccc2c1=O,-10.2% [at 11.4 µM],–
CCOC(=O)C1=C(CSc2nc3ccccc3s2)NC(=O)NC1c1cc(C)ccc1C (stereo not given),–,4.47 µM (active)
N#Cc1ccc(-c2ccccc2)nc1SCC(=O)c1cccc(Cl)c1,21.1%,–
FC(F)(F)c1ccccc1-c1nccc(NCc2cccs2)n1,–,2 µM (active)
COc1ccc(CONS(=O)(=O)c2ccc(NC(C)=O)cc2)cc1Cl,–,3.16 µM (active)
CS(=O)(=O)Nc1cccc(-c2nc(Nc3ccc(F)cc3)c3ccccc3n2)c1,–,6.31 µM (active)
NC(=O)c1ccc[n+](CC(=O)OCCC23CC4CC(CC(C4)C2)C3)c1,-1.21% [at 2.29 µM],–
Cc1ccc(S(=O)(=O)N[C@H]2COC(=O)[C@@H](Cc3ccccc3)NC(=O)[C@@H](C)COC(=O)C/C=C\[C@@H]2C)cc1,-7.89% [at 11.4 µM],3.98 µM (active)
COc1cccc(C(=O)N2N=C(c3cccc(OC)c3)CC2(O)C(F)(F)F)c1 (stereo not given),–,7.94 µM (active)
N#CCCn1c(=O)c(-c2ccccc2)nc2cnc(Oc3cccc(Cl)c3)nc21,-11.9%,–
O=C(Nc1ccccc1C(=O)O)c1ccc2ccccc2n1,23%,–
CNC(=S)NNC(=O)COc1ccccc1C,-15%,–
COC(=O)C1=C(N)Oc2cc(C)n(CC3CCCO3)c(=O)c2C1c1ccccc1OC (stereo not given),–,6.31 µM (active)
COc1ccccc1NC(=O)N1CCCC1C(=O)NCc1ccc2c(c1)OCO2 (stereo not given),–,0.355 µM (active)
COc1ccc2[nH]cc(CCNc3ncncc3-c3ccc(N(C)C)cc3)c2c1,–,0.501 µM (active)
Oc1c(Br)cc(Br)cc1CN(Cc1cc(Br)cc(Br)c1O)C1CCCCC1,-22.2% [at 11.4 µM],–
CCO[P@]1(=O)OC[C@@H]2O[C@H](n3cnc4c(N)ncnc43)[C@H](O)[C@@H]2O1,7.34% [at 11.4 µM],–
Cc1nn(S(=O)(=O)c2cccs2)c(C)c1Sc1ccc([N+](=O)[O-])cc1,–,2.82 µM (active)
O=C(Nc1ccccc1C(=O)Nc1ccc2c(c1)OCO2)c1ccco1,–,1.26 µM (active)

Structure (SMILES),"activity, negative = inhibition",AC50
Cc1cc2ccccc2c(=O)n1CC(=O)NCC(=O)N1CCCC1,-2.71%,–
COc1ccc(CC(NC(C)=O)C(=O)NC2CCN(C(=O)Nc3ccc(Cl)cc3)CC2)cc1OC (stereo not given),-6.41% [at 2.29 µM],–
N#CCCn1c(=O)c(CCc2ccccc2)nc2cnc(Oc3ccccc3)nc21,–,2.51 µM (active)
O=S(=O)(c1ccccc1)N1CCC2(CCN(Cc3nccs3)CC2)CC1,-9.07%,–
Cc1ccc(S(=O)(=O)N[C@H]2COC(=O)C/C=C\[C@@H](C)COC(=O)C/C=C\[C@@H]2C)cc1,-13.2% [at 11.4 µM],3.16 µM (active)
Cc1ccc(-c2n[nH]c(=S)n2/N=C/c2cccn2C)cc1,–,12.6 µM (active)
O=C(NCCCN1CCCCCC1)C1CC(=O)N(CCc2ccccc2)C1 (stereo not given),-20.8%,–
COc1ccccc1CNc1ccnc(-c2ccccc2OC)n1,–,15.8 µM (active)
CCCS(=O)(=O)N1CCCC(C(=O)NCCN(C)Cc2ccccc2)C1 (stereo not given),12.8% [at 2.29 µM],–
COC(=O)[C@H](CCSC)NC(=O)C/C=C\[C@@H](C)[C@@H](CO)OC,-14.3% [at 11.4 µM],–
CC(C)(CO[C@H]1C[C@H]2CC[C@@]1(C)C2(C)C)[N+](=O)[O-],-5.92% [at 11.4 µM],–
Cc1ccc(S(=O)(=O)Nc2cc(=O)[nH]c3c2CCC3)cc1,–,3.16 µM (active)
CS(=O)(=O)Nc1cccc(-c2nccc(Nc3ccc(F)cc3)n2)c1,–,10 µM (active)
Cc1cc(C)c(C#N)c(Oc2ccc(F)cc2)n1,–,8.91 µM (active)
C[C@@H]1NC(=O)C/C=C\[C@@H](C)[C@@H]2C=C[C@H](O)[C@@H](COC(=O)[C@H](C)NC(=O)C/C=C\[C@@H](C)[C@@H]3C=C[C@H](O)[C@@H](COC1=O)O3)O2,6.73% [at 11.4 µM],–
CCOC(=O)c1c(C)nc2c(c1-c1ccccc1)C(=O)CC(C)(C)C2,-29.8%,–
CC(C)CO/N=C1/C[C@@H](O)[C@@H](O)[C@@H]2[C@@H]3C(=O)N(C[C@@H]4CCCO4)C(=O)[C@H]3CC[C@@H]12,-19.4% [at 11.4 µM],–
COc1ccc(/C(O)=C2/C(=O)C(=O)N(CCCC(=O)O)C2c2ccc(OC)cc2)cc1 (stereo not given),3%,–
O=c1c(-c2cccs2)nc2cncnc2n1Cc1ccccc1,–,6.31 µM (active)
Cc1cccc(NC(=O)C2CCN(S(=O)(=O)c3cccc4nsnc34)CC2)n1,-13.5%,–
CO[C@@H]1COC(=O)[C@H](C)NC(=O)[C@@H](C)COC(=O)CCC[C@H]1C,-21.6% [at 11.4 µM],–
CC(C)(C)N1C(=O)[C@H]2[C@@H]3[C@H](O)C=CC(=O)[C@H]3CC[C@H]2C1=O,-16.6% [at 11.4 µM],–
CC(N)=NCc1cccc(CN)c1,-12.2%,–
COc1ccc(NC(=O)CSc2ccc3c4c(cccc24)C(=O)c2ccccc2-3)cc1,–,1 µM (active)
